According to PubChem BioAssay (NCI):
The panel holds about 79,000 compounds, 15% with a hit somewhere; the sample as a whole holds those more often. Active and inactive are the calls of the source. Cut-off read from the data, not from the text of the source: active = growth inhibition above about 70%; inactive = the rest.

Legend:
[1] = NCI Yeast Anticancer Drug Screen. Data for the wt2 strain (AID 169);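 note: 0% = growth of vehicle-treated yeast cultures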; conditions: S. cerevisiae wt2 strain growth inhibition, active compounds read high
Method in brief: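 Against vehicle-treated controls, the growth of yeast exposed to each compound was compared, and the inhibition was recorded.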

[2] = NCI Yeast Anticancer Drug Screen. Data for the mlh1 strain (AID 171);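 note: 0% = growth of vehicle-treated control cultures of the same strain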; conditions: S. cerevisiae mlh1 strain growth inhibition, active compounds read high
Method in brief: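 Measured: yeast growth. Reference: vehicle-treated controls. Organism: strain with a defined alteration affecting DNA damage repair or cell cycle control, treated with compound.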

[3] = NCI Yeast Anticancer Drug Screen. Data for the sgs1 strain (AID 173);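 note: 0% = growth of vehicle-only control cultures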; conditions: S. cerevisiae sgs1 mutant, active compounds read high
Method in brief: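 Each compound was added to cultures of the altered yeast strain. Growth was recorded, and inhibition was derived by comparison with vehicle controls.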

[4] = NCI Yeast Anticancer Drug Screen. Data for the mlh1 rad18 strain (AID 175); conditions: S. cerevisiae mlh1 rad18 strain growth inhibition, active compounds read high
Method in brief: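 Genetically defined yeast (DNA repair-deficient) exposed to compounds; growth inhibition determined relative to vehicle.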

[5] = NCI Yeast Anticancer Drug Screen. Data for the rad18 strain (AID 177); conditions: S. cerevisiae rad18 mutant growth inhibition, active compounds read high
Method in brief: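 Vehicle-treated cultures served as the baseline for scoring compound-induced growth inhibition in DNA-repair-mutant yeast.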

[6] = NCI Yeast Anticancer Drug Screen. Data for the rad52 strain (AID 147);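 note: 0% = growth of vehicle-treated control cultures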; conditions: S. cerevisiae rad52 mutant growth inhibition, active compounds read high
Method in brief: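 The repair-mutant yeast strain was incubated with compounds, then growth was read and inhibition derived relative to vehicle.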

[7] = NCI Yeast Anticancer Drug Screen. Data for the wt1 strain (AID 149);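 note: 0% = growth of vehicle-treated wt1 cultures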; conditions: S. cerevisiae wt1 strain (SPY 50644) growth inhibition, active compounds read high
Method in brief: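 Yeast wt1 strain exposed to compounds; growth inhibition measured relative to vehicle-treated controls.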

[8] = NCI Yeast Anticancer Drug Screen. Data for the rad50EPP+ strain (AID 151);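 note: 0% = growth of vehicle-treated control cultures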; conditions: S. cerevisiae rad50 mutant strain, active compounds read high
Method in brief: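 Vehicle-normalised growth inhibition; rad50EPP+ yeast strain, altered in DNA damage repair, compound-treated.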

[9] = NCI Yeast Anticancer Drug Screen. Data for the mgt1 strain (AID 153); conditions: S. cerevisiae mgt1 mutant growth inhibition, active compounds read high
Method in brief: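 Vehicle-normalized growth inhibition is determined in mgt1 yeast, a strain selected for a defined alteration in DNA repair or cell cycle control.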

[10] = NCI Yeast Anticancer Drug Screen. Data for the rad50 strain (AID 155);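 note: 0% = growth of vehicle-only cultures of the same strain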; conditions: S. cerevisiae rad50 strain growth inhibition, active compounds read high
Method in brief: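 Yeast carrying a defined DNA repair defect were exposed to test compounds, and growth was compared with vehicle-treated controls to give percent inhibition.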

[11] = NCI Yeast Anticancer Drug Screen. Data for the mec2-1 strain (AID 157); conditions: S. cerevisiae mec2-1 strain, active compounds read high
Method in brief: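 Mutant yeast (mec2-1) grown with compound; growth inhibition relative to vehicle control reported.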

[12] = NCI Yeast Anticancer Drug Screen. Data for the rad14 strain (AID 159);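 note: 0% = growth of vehicle-treated control cultures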; conditions: S. cerevisiae rad14 strain growth inhibition, active compounds read high
Method in brief: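 Yeast cells carrying a defined DNA-repair defect were exposed to compounds, and growth inhibition was calculated relative to vehicle-treated control cultures.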

[13] = NCI Yeast Anticancer Drug Screen. Data for the sgs1 mgt1 strain (AID 161);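 note: 0% = growth of cultures given vehicle only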; conditions: S. cerevisiae sgs1 mgt1 strain, active compounds read high
Method in brief: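 Percent growth inhibition was derived by comparing compound-exposed mutant yeast with vehicle-exposed cultures. The strain carries alterations in DNA damage repair.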

[14] = NCI Yeast Anticancer Drug Screen. Data for the CLN2oe strain (AID 163);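 note: 0% = growth of vehicle-only control cultures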; conditions: S. cerevisiae CLN2oe strain, active compounds read high
Method in brief: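 Compounds are applied to yeast harbouring a defined cell-cycle control change; reduced growth compared with vehicle-treated controls gives the value.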

[15] = NCI Yeast Anticancer Drug Screen. Data for the cln2 rad14 strain (AID 165);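 note: 0% = growth equal to vehicle treated cultures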; conditions: S. cerevisiae cln2 rad14 strain, active compounds read high
Method in brief: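 Readout is yeast growth inhibition versus vehicle-treated controls, using a strain with cln2 and rad14 alterations exposed to compound.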

[16] = NCI Yeast Anticancer Drug Screen. Data for the bub3 strain (AID 167); conditions: S. cerevisiae bub3 mutant strain, active compounds read high
Method in brief: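 Compounds were applied to a genetically altered yeast strain carrying a cell-cycle control defect. Growth inhibition was scored against vehicle-treated controls.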

[17] = at 5.0 µM (retest, dose inferred, filed as 0.5)
[18] = at 50.0 µM (retest, dose inferred, filed as 5.0)

Measured: growth inhibition

O=C1CC(C(O)(C(F)(F)F)C(F)(F)Cl)CCC1C(O)(C(F)(F)F)C(F)(F)Cl (stereo unspecified)
active: [1]; at 11.0 µM 84% | [1]; at 33.0 µM 93% | [1]; at 100.0 µM 98% | [2]; at 33.0 µM 92% | [2]; at 100.0 µM 98% | [3]; at 11.0 µM 80% | [3]; at 33.0 µM 96% | [3]; at 100.0 µM 98% | [4]; [18] 97% | [4]; at 50.0 µM 99% | [5]; at 11.0 µM 76% | [5]; at 33.0 µM 94% | [5]; at 100.0 µM 97%
inactive: [1]; at 1.2 µM 51% | [1]; at 3.7 µM 55% | [2]; at 1.2 µM 52% | [2]; at 3.7 µM 46% | [2]; at 11.0 µM 67% | [3]; at 1.2 µM 61% | [3]; at 3.7 µM 62% | [4]; [17] 42% | [5]; at 1.2 µM 42% | [5]; at 3.7 µM 45%

CCN1CCC(O)(c2ccc(Oc3ccc(C)cc3)cc2)C(C(=O)c2ccc(Oc3ccc(C)cc3)cc2)C1 (stereo unspecified)
inactive: [6]; at 1.2 µM -28% | [6]; at 3.7 µM -32% | [7]; at 1.2 µM -44% | [7]; at 3.7 µM -31% | [8]; at 1.2 µM -17% | [8]; at 3.7 µM 15% | [9]; at 1.2 µM -7% | [9]; at 3.7 µM 6% | [10]; at 1.2 µM -21% | [10]; at 3.7 µM -20% | [10]; [17] 18% | [11]; at 1.2 µM -9% | [11]; at 3.7 µM -1% | [11]; [17] 2% | [12]; at 1.2 µM -38% | [12]; at 3.7 µM -9% | [13]; [17] 16% | [13]; [18] -2% | [14]; at 1.2 µM 29% | [14]; at 3.7 µM 22% | [15]; [17] 18% | [15]; [18] 10% | [16]; at 1.2 µM 0% | [16]; at 3.7 µM 23% | [16]; [17] 14% | [16]; [18] 15% | [1]; at 1.2 µM -7% | [1]; at 3.7 µM -19% | [2]; at 1.2 µM -7% | [2]; at 3.7 µM -2% | [4]; [17] 21% | [5]; at 1.2 µM -20% | [5]; at 3.7 µM 5%
active: [6]; at 11.0 µM 96% | [6]; at 33.0 µM 95% | [6]; at 100.0 µM 93% | [7]; at 11.0 µM 97% | [7]; at 33.0 µM 96% | [7]; at 100.0 µM 94% | [8]; at 11.0 µM 96% | [8]; at 33.0 µM 94% | [8]; at 100.0 µM 93% | [9]; at 11.0 µM 98% | [9]; at 33.0 µM 96% | [9]; at 100.0 µM 95% | [10]; at 11.0 µM 97% | [10]; at 33.0 µM 95% | [10]; [18] 96% | [10]; at 50.0 µM 85.6% | [10]; at 100.0 µM 94% | [11]; at 11.0 µM 98% | [11]; at 33.0 µM 97% | [11]; [18] 97% | [11]; at 50.0 µM 92% | [11]; at 100.0 µM 94% | [12]; at 11.0 µM 96% | [12]; at 33.0 µM 95% | [12]; at 100.0 µM 92% | [13]; at 50.0 µM 88.8% | [14]; at 11.0 µM 98% | [14]; at 33.0 µM 96% | [14]; at 100.0 µM 91% | [15]; at 50.0 µM 88.2% | [16]; at 11.0 µM 97% | [16]; at 33.0 µM 96% | [16]; at 50.0 µM 89% | [16]; at 100.0 µM 95% | [1]; at 11.0 µM 97% | [1]; at 33.0 µM 96% | [1]; at 100.0 µM 86% | [2]; at 11.0 µM 98% | [2]; at 33.0 µM 97% | [2]; at 100.0 µM 95% | [4]; [18] 95% | [4]; at 50.0 µM 91% | [5]; at 11.0 µM 97% | [5]; at 33.0 µM 96% | [5]; at 100.0 µM 93%
